Consider nine molecules from ChEMBL document CHEMBL1961873, “Compounds: GSK PKIS; Assays: Nanosyn kinase panel” (2012).

Assay [1] addresses Casein kinase I isoform gamma-2 (Homo sapiens) (UniProt P78368). To be noted: at 1 µM.
In assay [2] the target is Casein kinase I isoform gamma-3 (Homo sapiens) (UniProt Q9Y6M4). To be noted: at 0.1 µM.
For assay [3] the target is unchanged. To be noted: at 1 µM.
The target in assay [4] is Cyclin-dependent kinase 1 (Homo sapiens) (UniProt P06493). The conditions noted are these: at 0.1 µM.
Sequence of Cyclin-dependent kinase 1 (Homo sapiens) (P06493 whole entry, looked up): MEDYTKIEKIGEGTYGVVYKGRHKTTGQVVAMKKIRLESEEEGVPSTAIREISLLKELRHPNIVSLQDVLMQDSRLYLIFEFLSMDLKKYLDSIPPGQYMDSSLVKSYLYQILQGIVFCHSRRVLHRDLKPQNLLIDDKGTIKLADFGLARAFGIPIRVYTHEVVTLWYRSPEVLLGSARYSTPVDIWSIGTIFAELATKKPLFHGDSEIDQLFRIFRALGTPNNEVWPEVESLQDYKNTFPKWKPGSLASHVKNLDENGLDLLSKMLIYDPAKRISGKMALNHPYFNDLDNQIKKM
Assay [5] shares this target. The conditions noted are these: at 1 µM.
Assay [6] addresses Cyclin-dependent kinase 2 (Homo sapiens) (UniProt P24941). The conditions noted are these: at 0.1 µM.
For assay [7] the target is unchanged. The conditions noted are these: at 1 µM.
Assay [8] has the same target. The conditions noted are these: at 0.1 µM. The source holds these as a separate data set.
The target is the same in assay [9]. To be noted: at 1 µM. The source holds these as a separate data set.
In assay [10] the target is T1, CDK3/Cyclin E (Homo sapiens) (UniProt P24864+Q00526). The conditions noted are these: at 0.1 µM.
T1 sequence (P24864 whole entry, looked up): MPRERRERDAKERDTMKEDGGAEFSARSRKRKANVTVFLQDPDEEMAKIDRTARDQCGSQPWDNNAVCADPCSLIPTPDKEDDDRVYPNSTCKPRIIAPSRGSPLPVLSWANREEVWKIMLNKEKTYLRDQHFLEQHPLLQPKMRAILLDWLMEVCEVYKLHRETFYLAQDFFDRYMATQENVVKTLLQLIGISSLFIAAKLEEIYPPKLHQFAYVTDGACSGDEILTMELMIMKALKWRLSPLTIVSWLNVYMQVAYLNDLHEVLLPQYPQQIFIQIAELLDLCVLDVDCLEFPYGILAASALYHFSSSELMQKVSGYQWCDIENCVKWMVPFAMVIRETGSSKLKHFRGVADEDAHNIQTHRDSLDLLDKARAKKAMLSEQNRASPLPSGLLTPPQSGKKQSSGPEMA
T1 sequence (Q00526 whole entry, looked up): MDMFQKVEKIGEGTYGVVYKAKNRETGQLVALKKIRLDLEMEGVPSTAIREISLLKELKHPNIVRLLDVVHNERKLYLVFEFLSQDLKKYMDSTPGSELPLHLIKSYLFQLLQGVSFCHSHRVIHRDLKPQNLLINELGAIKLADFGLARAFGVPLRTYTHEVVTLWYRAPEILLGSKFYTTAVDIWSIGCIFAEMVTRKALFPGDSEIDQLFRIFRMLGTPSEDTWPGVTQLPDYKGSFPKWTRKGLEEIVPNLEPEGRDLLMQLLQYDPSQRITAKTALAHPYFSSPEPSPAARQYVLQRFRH
The target of assay [11] is T1, CDK3/Cyclin E (Homo sapiens). To be noted: at 1 µM.
Assay [12] has as its target Cyclin-dependent kinase 4 (Homo sapiens) (UniProt P11802). To be noted: at 0.1 µM.
For assay [13] the target is unchanged. To be noted: at 1 µM.
Assay [14] deals with Cyclin-dependent kinase 5 (Homo sapiens) (UniProt Q00535). To be noted: at 0.1 µM.
Sequence of Cyclin-dependent kinase 5 (Homo sapiens) (Q00535 whole entry, looked up): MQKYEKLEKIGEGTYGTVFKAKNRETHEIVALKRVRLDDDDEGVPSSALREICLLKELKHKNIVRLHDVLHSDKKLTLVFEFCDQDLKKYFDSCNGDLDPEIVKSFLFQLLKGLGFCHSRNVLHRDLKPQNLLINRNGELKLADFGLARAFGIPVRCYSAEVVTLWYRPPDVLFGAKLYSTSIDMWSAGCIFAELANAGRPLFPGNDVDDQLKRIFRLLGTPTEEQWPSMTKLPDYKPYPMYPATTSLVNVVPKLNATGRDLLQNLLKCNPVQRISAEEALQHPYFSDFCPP
Assay [15] has the same target. The conditions noted are these: at 1 µM.
The target of assay [16] is Cyclin-dependent kinase 6 (Homo sapiens) (UniProt Q00534). The conditions noted are these: at 0.1 µM.
Sequence of Cyclin-dependent kinase 6 (Homo sapiens) (Q00534 whole entry): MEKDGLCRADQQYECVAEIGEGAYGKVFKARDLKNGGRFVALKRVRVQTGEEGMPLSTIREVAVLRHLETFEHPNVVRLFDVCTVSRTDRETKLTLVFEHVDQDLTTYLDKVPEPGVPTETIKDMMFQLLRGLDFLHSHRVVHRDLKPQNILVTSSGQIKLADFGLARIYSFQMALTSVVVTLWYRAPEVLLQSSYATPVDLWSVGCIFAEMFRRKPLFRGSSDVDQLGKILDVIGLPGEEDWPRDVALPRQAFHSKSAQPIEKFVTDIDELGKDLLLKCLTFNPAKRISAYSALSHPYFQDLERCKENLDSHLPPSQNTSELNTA
For assay [17] the target is unchanged. The conditions noted are these: at 1 µM.
In assay [18] the target is Dual specificity protein kinase CLK2 (Homo sapiens) (UniProt P49760). The conditions noted are these: at 0.1 µM.
Sequence of Dual specificity protein kinase CLK2 (Homo sapiens) (P49760 whole entry, looked up): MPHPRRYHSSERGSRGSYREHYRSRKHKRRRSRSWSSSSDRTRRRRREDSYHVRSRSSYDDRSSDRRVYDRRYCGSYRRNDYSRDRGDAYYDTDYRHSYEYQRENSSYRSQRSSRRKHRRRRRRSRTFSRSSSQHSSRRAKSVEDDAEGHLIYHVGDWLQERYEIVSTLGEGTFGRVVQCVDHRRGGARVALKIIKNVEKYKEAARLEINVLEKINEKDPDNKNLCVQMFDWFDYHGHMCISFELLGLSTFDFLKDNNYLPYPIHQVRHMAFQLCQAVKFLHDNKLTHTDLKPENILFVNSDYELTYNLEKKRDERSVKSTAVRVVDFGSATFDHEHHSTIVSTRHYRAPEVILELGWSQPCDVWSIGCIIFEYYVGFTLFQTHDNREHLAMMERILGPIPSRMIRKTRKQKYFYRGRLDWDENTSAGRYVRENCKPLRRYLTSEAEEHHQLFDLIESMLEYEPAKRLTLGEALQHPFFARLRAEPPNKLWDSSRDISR
For assay [19] the target is unchanged. To be noted: at 1 µM.
The target in assay [20] is Dual specificity protein kinase CLK3 (Homo sapiens) (UniProt P49761). The conditions noted are these: at 0.1 µM.
Sequence of Dual specificity protein kinase CLK3 (Homo sapiens) (P49761 whole entry, looked up): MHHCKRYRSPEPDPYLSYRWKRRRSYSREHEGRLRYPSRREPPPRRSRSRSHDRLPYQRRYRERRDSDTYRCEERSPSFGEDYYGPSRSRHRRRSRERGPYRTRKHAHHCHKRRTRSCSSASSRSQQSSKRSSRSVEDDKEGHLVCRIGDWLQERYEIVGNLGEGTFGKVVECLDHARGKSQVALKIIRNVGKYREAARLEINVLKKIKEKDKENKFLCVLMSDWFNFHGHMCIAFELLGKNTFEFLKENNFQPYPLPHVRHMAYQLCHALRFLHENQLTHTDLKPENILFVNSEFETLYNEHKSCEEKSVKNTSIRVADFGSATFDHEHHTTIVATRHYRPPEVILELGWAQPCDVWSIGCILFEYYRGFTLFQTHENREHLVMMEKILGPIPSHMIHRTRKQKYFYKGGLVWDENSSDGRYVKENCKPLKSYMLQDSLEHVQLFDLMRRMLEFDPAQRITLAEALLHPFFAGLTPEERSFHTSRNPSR

Sequence of Casein kinase I isoform gamma-3 (Homo sapiens) (Q9Y6M4 whole entry, looked up, canonical isoform): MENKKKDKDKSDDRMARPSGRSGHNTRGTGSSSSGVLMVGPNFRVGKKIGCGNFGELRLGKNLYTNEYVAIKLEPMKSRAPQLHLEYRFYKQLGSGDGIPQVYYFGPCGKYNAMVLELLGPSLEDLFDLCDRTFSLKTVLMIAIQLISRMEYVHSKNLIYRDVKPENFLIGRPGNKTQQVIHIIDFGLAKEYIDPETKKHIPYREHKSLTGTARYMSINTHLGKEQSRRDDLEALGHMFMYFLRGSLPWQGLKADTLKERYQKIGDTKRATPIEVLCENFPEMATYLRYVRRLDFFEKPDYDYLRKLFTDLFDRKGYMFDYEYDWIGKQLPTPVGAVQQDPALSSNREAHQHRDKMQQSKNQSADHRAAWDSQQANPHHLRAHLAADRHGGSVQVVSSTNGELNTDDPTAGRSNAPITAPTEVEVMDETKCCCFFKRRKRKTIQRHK
Sequence of Cyclin-dependent kinase 4 (Homo sapiens) (P11802 whole entry): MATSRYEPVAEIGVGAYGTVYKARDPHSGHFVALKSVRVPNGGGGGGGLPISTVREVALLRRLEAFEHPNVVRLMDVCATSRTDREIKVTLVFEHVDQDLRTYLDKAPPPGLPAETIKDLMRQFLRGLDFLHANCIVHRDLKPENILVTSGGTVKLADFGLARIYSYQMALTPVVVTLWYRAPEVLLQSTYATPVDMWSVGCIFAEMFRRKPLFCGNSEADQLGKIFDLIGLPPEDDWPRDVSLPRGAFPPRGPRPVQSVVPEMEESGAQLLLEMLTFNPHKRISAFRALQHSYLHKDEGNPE
Sequence of Casein kinase I isoform gamma-2 (Homo sapiens) (P78368 whole entry, looked up, canonical isoform): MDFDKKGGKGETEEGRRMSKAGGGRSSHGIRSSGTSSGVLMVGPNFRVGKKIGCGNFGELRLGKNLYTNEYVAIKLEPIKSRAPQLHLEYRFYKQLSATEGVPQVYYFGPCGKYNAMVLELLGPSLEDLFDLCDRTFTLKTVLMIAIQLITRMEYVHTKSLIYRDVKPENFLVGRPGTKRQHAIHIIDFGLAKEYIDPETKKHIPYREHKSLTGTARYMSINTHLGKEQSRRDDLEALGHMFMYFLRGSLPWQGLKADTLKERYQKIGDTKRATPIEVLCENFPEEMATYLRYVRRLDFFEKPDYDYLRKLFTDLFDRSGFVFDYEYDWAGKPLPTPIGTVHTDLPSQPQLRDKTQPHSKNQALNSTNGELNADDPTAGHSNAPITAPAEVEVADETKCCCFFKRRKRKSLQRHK

As to `NC(=O)c1ccc(Oc2nccc(-c3c(-c4ccc(F)cc4)ncn3C3CCNCC3)n2)cc1`, the inhibition amounted to 7.07% in assay [1]; 4.74% in [2]; 9.02% in [3]; 3.25% in [4]; 1.41% in assay [5]; 3.34% in assay [6]. Also, the inhibition is 3.6% in assay [7]; 3.03% in [8]; 4.26% in assay [9]; -3.59% in assay [10]; 1.23% in [11]; 3.18% in assay [12]. Further, the inhibition was 3.14% in assay [13]; 1.5% in assay [14]; 1.61% in assay [15]; -4.69% in assay [16]; -0.8% in assay [17]; 1.44% in [18]. In addition, the results for the inhibition in assay [19] and in [20] were 6.51% and 2.43%, respectively.
Regarding `C#Cc1cccc(Nc2ncnc3ccc(OCCCCNCCS(C)(=O)=O)cc23)c1`, the inhibition in [1] is 1.61%; in [2] it was -0.3%; in [3], 0.33%; in [4], -2.94%; in [5], -2.94%; in assay [6] it was -1.15%. Moreover, the inhibition is -0.68% in assay [7]; 0.97% in assay [8]; 1.11% in assay [9]; 3.19% in assay [10]; -3.02% in [11]; -1.23% in assay [12]. In addition, the inhibition is 0.97% in [13]; -2.73% in [14]; -2.83% in [15]; -4.26% in [16]; 0.21% in assay [17]; 1.01% in assay [18]. The values for the inhibition in [19] and in [20] were 1.36% and -1.3%, respectively.
`COc1cc(Nc2ncc3c(C)nc(-c4cccc(Oc5ccccc5)c4)n3n2)cc(OC)c1OC`: the inhibition in assay [1] was 3.44%; in [2], 1.22%; in assay [3], 5.12%; in assay [4] it was -0.4%; in assay [5], 0.45%; in [6], 2.04%. The inhibition in assay [7] worked out at 2.37%; in assay [8] it was 0.75%; in [9], 3.13%; in assay [10] it was 0.34%; in assay [11] it was 3.12%; in assay [12] it was 0.68%. Further, the inhibition in assay [13] stood at 1.99%; in [14], 0.07%; in assay [15] it was 1.06%; in assay [16] it was 2.92%; in assay [17] it was 3.25%; in assay [18], 0.86%. The inhibition was 3.28% in assay [19] and 0.71% in [20].
For `O=C1Nc2ccc(I)cc2C1=Cc1cc(Br)c(O)c(Br)c1`, the inhibition in assay [1] turned out to be 6.34%; in assay [2] it was 3.79%; in [3], 3.16%; in [4], 2.76%; in [5], 1.43%; in [6] it was 4.61%. The inhibition is 3.86% in assay [7]; 1.77% in assay [8]; 3.35% in assay [9]; -4.12% in assay [10]; -2.28% in [11]; 4.82% in assay [12]. For the same molecule, the inhibition is 6.47% in assay [13]; 0.5% in [14]; 0.26% in [15]; -0.1% in assay [16]; 0.92% in assay [17]; 1.63% in [18]. Moreover, the inhibition in assay [19] is 4.77%; in [20], -0.91%.
Consider `COc1cc(C)c(N(C)C(=O)CN(C)C)cc1Nc1nc(Nc2cccc(F)c2C(N)=O)c2cc[nH]c2n1`, for which the inhibition in [1] was 10.4%; in assay [2], -0.15%; in assay [3], 26.6%; in [4], -4.66%; in [5] it was -4.18%; in assay [6], -3.41%. Besides, the inhibition in [7] is 1.23%; in assay [8], -2.41%; in assay [9], -2.88%; in assay [10], -0.03%; in assay [11] it was 0.55%; in assay [12] it was -3.32%. Besides, the inhibition was -2.23% in [13]; -3.87% in assay [14]; -4.34% in [15]; -3.28% in [16]; -2.66% in assay [17]; 2.65% in [18]. In addition, the results for the inhibition in assay [19] and in [20] were 12.6% and -5.35%, respectively.
Consider `CN(C)CCOc1ccc(-c2cc(-c3ccc4c(c3)CCC4=NO)c(-c3ccncc3)o2)cc1`, for which the inhibition in assay [1] was -0.77%; in assay [2], -0.76%; in assay [3] it was -0.08%; in assay [4] it was 0.53%; in assay [5], 1.85%; in assay [6], -0.07%. The inhibition is 0.53% in assay [7]; -0.38% in [8]; 0.33% in [9]; -2.82% in assay [10]; -0.71% in assay [11]; -0.67% in assay [12]. For the same molecule, the inhibition in assay [13] is 1.69%; in assay [14], 0.66%; in assay [15], 0.57%; in [16], -3.52%; in assay [17], -0.6%; in [18], 0.73%. Further, the results for the inhibition in [19] and in [20] were -1.28% and -0.3%, respectively.
As to `Cc1ccc(NC(=O)c2ccoc2)cc1-c1ccc(C(=O)NCC2CC2)cc1`, the inhibition is 3.57% in [1]; 2.63% in assay [2]; 2.71% in [3]; 1.06% in assay [4]; 1.75% in assay [5]; -0.08% in [6]. The inhibition in [7] is 1.04%; in [8] it was 0.91%; in assay [9], 3.1%; in assay [10] it was -0.03%; in [11], -5.1%; in [12], 0.87%. Also, the inhibition is 2.89% in assay [13]; 0.24% in assay [14]; 1.07% in assay [15]; -5.62% in [16]; 0.19% in assay [17]; 0.43% in assay [18]. For the same molecule, the inhibition in assay [19] is -2.64%; in assay [20], 0.53%.
As to `COc1cc2ncn(-c3cc(OCc4ccccc4C(F)(F)F)c(C(C)=O)s3)c2cc1OC`, the inhibition in assay [1] is 3.62%; in assay [2], 2.1%; in [3] it was 2.97%; in assay [4] it was 0.91%; in assay [5], 2.22%; in [6] it was 0.94%. Also, the inhibition in assay [7] is 2.63%; in assay [8], 2.2%; in assay [9], 3.96%; in [10], -1.43%; in [11], -2.36%; in assay [12] it was 1.74%. In addition, the inhibition was 2.66% in [13]; 0.4% in [14]; 1.96% in assay [15]; -0.64% in assay [16]; -0.67% in assay [17]; 0.9% in assay [18]. The results for the inhibition in assay [19] and in assay [20] were -0.63% and 0.94%, respectively.
For `COc1ccc(C2=C(N3CCc4ccccc43)C(=O)NC2=O)cc1`, the inhibition in [1] is 4.63%; in assay [2], 1.81%; in assay [3], 3.33%; in assay [4], 1.56%; in [5], 3.2%; in [6], 3.48%. Besides, the inhibition in [7] is 3.47%; in assay [8], 4.49%; in [9] it was 6.31%; in assay [10] it was 3.69%; in assay [11], -1.35%; in assay [12], 3.95%. The inhibition worked out at 4.61% in [13]; 1.51% in [14]; 3.83% in [15]; 4.88% in assay [16]; 7.18% in assay [17]; 0.19% in assay [18]. Besides, the results for the inhibition in [19] and in [20] were 7.06% and 2.88%, respectively.

By inhibition is commonly meant the relative decrease from the control value, in per cent.
